In PubChem BioAssay:

target: Epidermal growth factor receptor (Homo sapiens) (UniProt P00533); test: EGFR binders on small-molecule microarrays, primary screen, biochemical, small-molecule microarray, 635 nm fluorescence (AID 1104); details: EGFR binding, higher = more signal;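 further: score merges 667 nm emission intensity with spot signal to noise over triplicate slides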
Sequence (P00533 whole entry, looked up): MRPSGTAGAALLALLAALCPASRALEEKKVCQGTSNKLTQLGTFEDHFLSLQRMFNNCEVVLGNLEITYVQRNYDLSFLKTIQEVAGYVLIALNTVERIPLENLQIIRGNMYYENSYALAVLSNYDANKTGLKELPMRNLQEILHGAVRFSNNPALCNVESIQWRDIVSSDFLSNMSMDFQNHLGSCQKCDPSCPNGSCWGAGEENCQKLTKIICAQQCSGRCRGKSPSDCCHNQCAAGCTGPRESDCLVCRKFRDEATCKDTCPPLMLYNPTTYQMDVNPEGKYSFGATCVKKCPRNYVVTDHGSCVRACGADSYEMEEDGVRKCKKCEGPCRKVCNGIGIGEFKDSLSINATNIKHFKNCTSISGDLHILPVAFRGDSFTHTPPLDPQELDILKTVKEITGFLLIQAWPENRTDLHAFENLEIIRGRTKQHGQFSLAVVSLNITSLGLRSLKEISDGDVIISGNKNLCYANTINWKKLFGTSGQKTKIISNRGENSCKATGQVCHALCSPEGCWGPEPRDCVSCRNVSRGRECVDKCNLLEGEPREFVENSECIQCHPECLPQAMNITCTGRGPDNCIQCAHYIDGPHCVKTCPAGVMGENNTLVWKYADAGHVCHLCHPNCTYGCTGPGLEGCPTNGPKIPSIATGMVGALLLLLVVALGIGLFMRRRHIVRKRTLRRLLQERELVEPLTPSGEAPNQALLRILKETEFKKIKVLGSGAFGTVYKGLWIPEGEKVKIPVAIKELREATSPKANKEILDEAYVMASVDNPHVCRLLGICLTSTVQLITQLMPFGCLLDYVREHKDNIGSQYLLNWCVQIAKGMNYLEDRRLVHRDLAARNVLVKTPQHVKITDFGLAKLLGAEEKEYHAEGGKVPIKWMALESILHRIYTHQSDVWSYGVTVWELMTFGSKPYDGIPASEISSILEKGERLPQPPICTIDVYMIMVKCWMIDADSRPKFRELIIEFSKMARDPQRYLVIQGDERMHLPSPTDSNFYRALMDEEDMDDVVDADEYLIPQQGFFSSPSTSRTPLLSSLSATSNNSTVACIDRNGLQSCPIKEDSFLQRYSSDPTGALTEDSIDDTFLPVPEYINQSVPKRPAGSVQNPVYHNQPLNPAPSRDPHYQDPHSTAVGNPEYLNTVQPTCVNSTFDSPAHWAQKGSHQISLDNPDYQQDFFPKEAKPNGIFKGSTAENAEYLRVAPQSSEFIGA

| SMILES | composite z-score |
| --- | --- |
| CCOC(=O)C1=C[C@@H](C(C)(C)C)N(S(=O)(=O)c2ccc(C)cc2)[C@H]1c1ccc(C)cc1 | 0.78 |
| CCOC(=O)C[C@H]1[C@H](OC(=O)c2ccccc2-c2ccccc2)[C@@H](NC(=O)c2ccccc2)c2cc(OCCCO)ccc2N1C(=O)c1ccccc1 | -0.106 |
| O=C1C2C=CC(C(O)C=Cc3ccc([N+](=O)[O-])cc3)N(Nc3ccccc3)C2C(=O)N1c1ccccc1 (configuration not stated) | 0.244 |

target: Follistatin-related protein 3 (Homo sapiens) (UniProt O95633); test: FSTL3 binders on small-molecule microarrays, primary screen, biochemical, small-molecule microarray, 635 nm fluorescence (AID 1105); details: FSTL3 binding, higher = more signal;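 further: score merges emission near 667 nm and signal to noise per printed spot across three slides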
Sequence (O95633 whole entry, looked up): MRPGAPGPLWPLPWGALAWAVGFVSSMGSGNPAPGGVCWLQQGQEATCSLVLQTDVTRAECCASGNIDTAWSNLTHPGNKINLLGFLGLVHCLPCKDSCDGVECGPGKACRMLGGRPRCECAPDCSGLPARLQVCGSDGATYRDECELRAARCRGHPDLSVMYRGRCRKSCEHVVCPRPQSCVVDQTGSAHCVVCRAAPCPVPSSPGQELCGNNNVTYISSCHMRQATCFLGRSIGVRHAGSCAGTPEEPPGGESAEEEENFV

| SMILES | composite z-score |
| --- | --- |
| CC(C)(C)OC(=O)CC[C@]1(C(=O)N2CCCCC2)COC(c2ccc(OCCCO)cc2)=N1 | 0.324 |
| NC(=O)[C@H]1[C@@H]2C(=O)O[C@@H](c3ccccc3)[C@@H](c3ccccc3)N2[C@@H](c2ccc(O)cc2)[C@]12C(=O)Nc1ccc(C#CC3=CCCCC3)cc12 | -0.0656 |
| CN1C(=O)[C@@]2(Cc3ccccc3)N=C(c3ccc(OCCCO)cc3)O[C@H]2c2ccccc21 | 1.11 |
| Cc1nc2cc(Br)ccc2c(=O)n1Cc1cccc(O)c1 | 0.782 |
| Cc1ccc(N2C(=O)c3ccccc3[C@](C)(C(=O)NCc3ccccc3)[C@@H]2c2ccc(CO)cc2)nc1 | -0.192 |
| CCCNC(=O)[C@@]1(Sc2ccc(C)cc2)CC(=O)N(C2CCCCC2)[C@@H]1c1ccc(CO)cc1I | 0.192 |
| COC(=O)[C@@]1(Cc2ccc(F)cc2)[C@H]2c3cc(C(=O)N(C)C)n(Cc4c(CO)[nH]cc(C)c4=O)c3C[C@H]2CN1C(=O)c1ccccc1 | -0.217 |
| O=C1C2C=CC(C(O)c3ccco3)N(Nc3ccccc3)C2C(=O)N1c1ccccc1 (configuration not stated) | -0.713 |
| C=C(COC)C(=O)CC[C@H](OC(C)=O)c1ccc(OCCO)cc1 | 0.576 |
| COCCOC(=O)N1C(=O)[C@@]2(c3cc(C#CC4=CCCCC4)ccc31)[C@H](c1ccc(O)cc1)N1[C@H](c3ccccc3)[C@H](c3ccccc3)OC(=O)[C@H]1[C@@H]2C(=O)NC[C@H](O)c1ccccc1 | 1.17 |
| [N-]=[N+]=NC[C@H](Cc1ccccc1)NC(=O)c1ccccc1 | -0.394 |
| COC(=O)[C@@]1(Cc2ccc(OC)cc2)[C@H]2c3cc(C(=O)N4CCCC4)n(Cc4ccc(OC(F)(F)F)cc4)c3C[C@H]2CN1C(=O)c1ccccc1 | 0.598 |
| CCC(CC)C(O)C1C=CC2C(=O)N(c3ccccc3)C(=O)C2N1Nc1ccc([N+](=O)[O-])cc1 (configuration not stated) | 0.393 |
| COC(=O)C1N=C(c2ccc(OCCCO)cc2)N(c2ccccc2)O1 (configuration not stated) | 0.864 |
| Cc1ccccc1C(O)C1C=CC2C(=O)N(c3ccccc3)C(=O)C2N1Nc1ccc([N+](=O)[O-])cc1 (configuration not stated) | 1.19 |
| COCC1=C2[C@@H](CCc3ccccc3)OB(O)C[C@@H]2[C@@H]2C(=O)N(C)C(=O)[C@@H]2C1 | 0.146 |
| O=C1O[C@H](c2ccccc2)[C@H](c2ccccc2)N2[C@H]1[C@@H](C(=O)N1CCCCCCC1)[C@]1(C(=O)Nc3ccc(C#CC4(O)CCCCCC4)cc31)[C@H]2c1ccccc1OCCO | 1.77 |
| CCOC(=O)C1=CC[C@@H](c2ccccc2)N(S(=O)(=O)c2ccc(C)cc2)[C@H]1c1cccc(OC)c1 | 0.549 |
| COc1cc(C(O)C2C=CC3C(=O)N(Cc4ccccc4)C(=O)C3N2n2cnnc2)cc(OC)c1OC (configuration not stated) | 0.16 |
| COc1ccc([Si](C)(C)[C@@H]2[C@@H](CCn3cc([C@H](O)c4ccccc4)nn3)O[C@]3(C(=O)N(c4ccccc4)c4ccccc43)[C@H]2C)cc1 | 0.115 |
| COc1cc(NN2C(C(O)c3ccccc3)C=CC3C(=O)N(C)C(=O)C32)cc(OC)c1OC (configuration not stated) | 0.362 |
| NC(=O)N1C(=O)C2C(C1=O)C1C=C(CCCO)C2C(C2CC2)N1Cc1cccc(OC(F)(F)F)c1 (configuration not stated) | -0.494 |
| O=c1cccc(-c2ccc(F)cc2)o1 | 0.74 |
| CN(C)CCCCCCNC(=O)[C@@H]1C[C@@H]2C(=O)N[C@@H](CCCCN)C(=O)N2[C@@H]1c1ccc(O)cc1 | 1.64 |
| COCCOC(=O)N1C(=O)[C@@]2(c3cc(C#Cc4ccc(OC)cc4)ccc31)[C@H](C(=O)NC[C@H](O)c1ccccc1)[C@H]1C(=O)O[C@H](c3ccccc3)[C@H](c3ccccc3)N1[C@@H]2c1ccc(OCCO)cc1 | 0.863 |
| CC(C)C(=C=CC[C@@H](O)c1cccc(OCCO)c1)C[C@@H](O)c1ccccn1 | 0.0146 |
| C=C(CCCC)C(=O)CC[C@H](OC(C)=O)c1ccc(OCCO)cc1 | -0.746 |
| C=C(CCCC)/C(=C/C[C@H](OC(C)=O)c1ccc(OCCO)cc1)c1cc(C(=O)OC)ccc1OC | 0.613 |
| COc1cc2c(cc1O)C(c1ccc(CN3CCCC3)cc1)N(C)CC2 (configuration not stated) | -0.567 |
